From PubChem BioAssay (EPA / NIEHS)
Results filed as inconclusive are left out. Active and inactive are the calls of the source. Rule for the calls, unless noted: active = hit-call score of the fitted dose curve at least 0.9, where 1 is the maximum; inconclusive = response in the unintended direction; inactive = score below 0.9.

Assays:
[1] = TOX21_p53_BLA_p2_viability: Viability Assessment in the Tox21 HCT-116 p53 Agonism Beta-lactamase Assay, Phase 2 (AID 2283591);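 note: compound exposure lasted 16 h at 37 °C; actives lower the ATP signal meaning cytotoxicity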
Summary of the method: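 HCT-116 p53-bla cells (4000/well) rested 5 h at 37C, then received compounds in DMSO (217-fold dilution) for 16 h at 37C, 5% CO2. After the CCF4 read, CellTiter-Glo was added; ATP luminescence was read after 30 min at room temperature.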

[2] = TOX21_p53_BLA_p4_viability: Viability Assessment in the Tox21 HCT-116 p53 Agonism Beta-lactamase Assay, Phase 4 (AID 2283597);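 note: hits lower the luminescence signal meaning cytotoxicity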
Summary of the method: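 Cells plated, 5 h pre-incubation; DMSO compounds pinned (217-fold dilution); 16 h, 37C/5% CO2; CCF4-AM 2 h RT; CellTiter-Glo 30 min RT; luminescence read.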

[3] = biological target: Cellular tumor antigen p53 (Homo sapiens) (UniProt P04637); assay: TOX21_p53_BLA_p5_ratio: Tox21 HCT-116 p53 Agonism Beta-lactamase Assay, Ratio, Phase 5 (AID 2283599)
Summary of the method: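 HCT-116 cells carrying a p53-inducible beta-lactamase reporter were seeded at 4000 cells/well and dosed after 5 h with compound in DMSO (217-fold dilution). After 16 h at 37C, CCF4-AM substrate was added for 2 h, and the 460/530 nm emission ratio was scored as gain-of-signal versus DMSO.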

[4] = biological target: Cellular tumor antigen p53 (Homo sapiens) (UniProt P04637); assay: TOX21_p53_BLA_p3_ratio: Tox21 HCT-116 p53 Agonism Beta-lactamase Assay, Ratio, Phase 3 (AID 2283596)
Summary of the method: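 HCT116 p53-bla cells (4000/well) given compound in DMSO (217-fold dilution) after 5 h, incubated 16 h at 37C. CCF4-AM substrate 2 h at room temperature; 460/530 nm emission ratio, gain fitted against DMSO.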

[5] = TOX21_p53_BLA_p5_viability: Viability Assessment in the Tox21 HCT-116 p53 Agonism Beta-lactamase Assay, Phase 5 (AID 2283600)
Summary of the method: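 4000 cells/well; 5 h pre-incubation; DMSO compounds pin-transferred, 217-fold dilution; 16 h, 37C/5% CO2; CCF4-AM 2 h RT; CellTiter-Glo 30 min RT; luminescence.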

[6] = biological target: Cellular tumor antigen p53 (Homo sapiens) (UniProt P04637); assay: TOX21_p53_BLA_p4_ratio: Tox21 HCT-116 p53 Agonism Beta-lactamase Assay, Ratio, Phase 4 (AID 2283601)
Summary of the method: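 HCT116 cells carrying an inducible beta-lactamase reporter were plated at 4000 cells/well, rested 5 h, then exposed to compounds in DMSO (217-fold dilution) for 16 h at 37C. CCF4-AM substrate was loaded 2 h at room temperature; 460/530 nm emission ratio scored gain-of-signal versus DMSO.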

[7] = TOX21_p53_BLA_p3_viability: Viability Assessment in the Tox21 HCT-116 p53 Agonism Beta-lactamase Assay, Phase 3 (AID 2283593);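 note: cells exposed to compound for 16 h before reading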
Summary of the method: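 HCT-116 cells (4000/well) rested 5 h at 37C, then got DMSO compounds by pin tool (217-fold dilution) for 16 h at 37C, 5% CO2. After the bla read, CellTiter-Glo was added and luminescence read at 30 min, room temperature.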

[8] = CCTE_Harrill_HTTr_Viability_MCF7: CCTE's 6-hour Cell Viability Assessment for the High-Throughput Transcriptomics (HTTr) Platform, in MCF-7 cells cultured in DMEM + 10% fetal bovine serum, Harrill Lab (AID 2284010; active = hit-call score of the fitted dose curve at least 0.9, where 1 is the maximum; inactive = score below 0.9)
Summary of the method: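 MCF-7 cells in DMEM + 10% FBS, 384-well, exposed 6 h to an eight-point dilution series. Membrane integrity scored by high-content imaging of propidium iodide exclusion; bidirectional fit versus DMSO.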

[9] = CCTE_Harrill_HTTr_Apoptosis_MCF7: CCTE's 6-hour Apoptosis Assessment for the High-Throughput Transcriptomics (HTTr) Platform, in MCF-7 cells cultured in DMEM + 10% fetal bovine serum, Harrill Lab (AID 2284011; active = hit-call score of the fitted dose curve at least 0.9, where 1 is the maximum; inactive = score below 0.9)
Summary of the method: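 MCF-7 (DMEM + 10% FBS), 384-well; 8-pt dilution series, 6 h chemical exposure; caspase-3/7 activation via CellEvent Caspase 3/7 Green, HCI; bidirectional fit vs DMSO.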

[10] = CCTE_Harrill_HTTr_CellCount_MCF7: CCTE's Cell Proliferation Assessment for the High-Throughput Transcriptomics (HTTr) Platform, Harrill Lab (AID 2284012);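 note: cells exposed to compound for six hours; intended direction is loss of nuclei count meaning fewer cells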
Summary of the method: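 MCF7 cells exposed 6 hours to an eight-point dilution series; Hoechst-stained nuclei counted by high-content imaging. Bidirectional curve fitting against DMSO baseline.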

[11] = biological target: Cellular tumor antigen p53 (Homo sapiens) (UniProt P04637); assay: TOX21_p53_BLA_p2_ratio: Tox21 HCT-116 p53 Agonism Beta-lactamase Assay, Ratio, Phase 2 (AID 2283592)
Summary of the method: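 HCT116 p53-bla; 4000 cells/well; 5 h pre-incubation; cpd in DMSO, 217-fold dilution; 16 h 37C/5% CO2; CCF4-AM 2 h RT; Ex 405, Em 460/530 ratio; DMSO = baseline; positive fitting direction.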

Measured: outcome

Chain of Cellular tumor antigen p53 (Homo sapiens) (P04637 whole entry, looked up): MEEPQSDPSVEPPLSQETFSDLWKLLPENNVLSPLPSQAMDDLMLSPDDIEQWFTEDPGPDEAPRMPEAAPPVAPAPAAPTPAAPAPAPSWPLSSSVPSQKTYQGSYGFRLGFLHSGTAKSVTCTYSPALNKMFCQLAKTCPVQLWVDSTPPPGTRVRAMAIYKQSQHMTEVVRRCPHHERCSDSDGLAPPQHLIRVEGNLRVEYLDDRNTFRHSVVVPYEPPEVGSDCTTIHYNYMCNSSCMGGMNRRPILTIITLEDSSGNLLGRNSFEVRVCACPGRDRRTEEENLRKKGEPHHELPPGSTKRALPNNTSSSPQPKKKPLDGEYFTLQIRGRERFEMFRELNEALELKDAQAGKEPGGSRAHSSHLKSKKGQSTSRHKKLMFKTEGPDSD

CCCBr
inactive: [1] | [2] | [3]

O=C(Cl)C(Cl)(Cl)Cl
inactive: [1] | [4] | [2] | [5] | [6]

c1ccc(CN2CCNCC2)cc1
inactive: [1] | [4] | [3]

CN1CC[C@]23c4c5ccc(O)c4O[C@H]2[C@@H](O)CC[C@H]3[C@H]1C5
inactive: [1] | [4] | [2] | [3]

Brc1ccccc1
inactive: [1] | [2] | [5]

CC=C(CC)C(=O)NC(N)=O
inactive: [1] | [7] | [2] | [6]

Cc1cccc(N)c1C
inactive: [1] | [2] | [3] | [6]

CCCCC(=O)Cl
inactive: [1] | [4] | [2]

Cc1nnc2n1-c1ccc(Cl)cc1C(c1ccccc1)=NC2
inactive: [1] | [4] | [2] | [3] | [6]

CCOC(=O)CBr
inactive: [1] | [4] | [2] | [5] | [6]

Cl
inactive: [1] | [7] | [2] | [5] | [8] | [9] | [10]

Nc1cc(Cl)ccc1Cl
inactive: [11] | [7] | [4] | [2] | [3] | [5] | [6]
